The structures appear in SMILES notation. Screen size: about 390,000 compounds; about 17,000 (4.4%) were called active. About 8% were inconclusive and are not listed. The full list was thinned out, with actives kept by preference. A number with no mark means an inactive call. Calls come from the whole dose curve; as a rule, active = well fitted inhibition curve with a large enough effect; inconclusive = small, poorly fitted or top-dose-only effect; inactive = no such curve, though single readings can be large or run the other way.
% is set by controls: 0 for no effect and ±100 for the full control effect; potency is the fitted concentration of half-maximal effect.

Lysine-specific demethylase 4A (Homo sapiens), sequence (O75164 whole entry, looked up, the tested form may be a part): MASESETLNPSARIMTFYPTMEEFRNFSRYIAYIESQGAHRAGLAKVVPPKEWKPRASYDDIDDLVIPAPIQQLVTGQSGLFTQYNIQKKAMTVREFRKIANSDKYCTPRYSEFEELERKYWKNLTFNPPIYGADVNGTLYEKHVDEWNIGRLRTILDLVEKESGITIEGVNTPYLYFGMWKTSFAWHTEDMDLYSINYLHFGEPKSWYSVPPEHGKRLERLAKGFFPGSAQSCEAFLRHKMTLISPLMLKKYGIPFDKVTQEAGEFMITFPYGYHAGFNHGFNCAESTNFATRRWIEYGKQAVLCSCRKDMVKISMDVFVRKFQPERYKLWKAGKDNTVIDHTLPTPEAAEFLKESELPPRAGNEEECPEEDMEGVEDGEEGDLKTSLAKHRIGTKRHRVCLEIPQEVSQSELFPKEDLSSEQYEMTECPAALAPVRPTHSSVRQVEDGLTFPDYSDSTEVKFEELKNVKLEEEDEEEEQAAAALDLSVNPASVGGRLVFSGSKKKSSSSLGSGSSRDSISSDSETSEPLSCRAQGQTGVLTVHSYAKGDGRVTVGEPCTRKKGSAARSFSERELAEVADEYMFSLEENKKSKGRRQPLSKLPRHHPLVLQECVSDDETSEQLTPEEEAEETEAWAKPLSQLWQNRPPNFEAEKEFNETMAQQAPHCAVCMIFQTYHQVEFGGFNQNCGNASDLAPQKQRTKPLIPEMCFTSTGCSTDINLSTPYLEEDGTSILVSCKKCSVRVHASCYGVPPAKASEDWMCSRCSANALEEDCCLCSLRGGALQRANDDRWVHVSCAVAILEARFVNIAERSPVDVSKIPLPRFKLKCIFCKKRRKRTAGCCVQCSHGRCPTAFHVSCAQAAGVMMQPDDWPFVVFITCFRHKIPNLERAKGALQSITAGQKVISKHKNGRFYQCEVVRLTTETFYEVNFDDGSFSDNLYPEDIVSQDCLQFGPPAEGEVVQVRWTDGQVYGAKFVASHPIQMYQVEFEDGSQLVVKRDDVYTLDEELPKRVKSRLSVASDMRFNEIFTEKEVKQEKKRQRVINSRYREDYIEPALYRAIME

The assay has as its target Lysine-specific demethylase 4A (Homo sapiens) (UniProt O75164). Put plainly: qHTS Assay for Inhibitors of JMJD2A-Tudor Domain. Note: nearly all actives have a fitted effect of over 50% in size. Particulars: AlphaScreen JMJD2A-Tudor / H3K4me3 peptide binding; series mostly up to 114 µM; activity change, negative = inhibition: at the top concentration. From the text: JMJD2A is a jumonji-domain-containing lysine demethylase that uses Fe(II) together with 2-OG to effect oxidative demethylation of histones. Methylation is one of many […] modification that affect epigenetic transcription. […] It is proposed that the functions of JmjD2A binding to the histones, is to maintain marks after they are installed and to spread the modifications by […], establishing a self-propagating cycle for rapid methylation over a large area of chromatin. […] Thus, small molecule targeting of the JMJD2A-tudor domain interaction with its target methylhistone mark is expected to enable sophisticated experiments probing the fine regulatory pathways leading to selective demethylation of a given methyllysine locus based on the methylation state of adjacent histone marks. A quantitative high throughput AlphaScreen has been developed to identify small molecule inhibitors based on a protocol published by NCGC and SGC [4].
Although AlphaScreen has significant advantages with its utility in a variety of epigenetic target assays, the primary screening data provided in this deposition should be used with caution due to the prevalence of screening artifacts. The top compound concentration tested was high (>100uM) in this assay, which increases number of actives and potential artifacts. An AlphaScreen counterscreen is highly recommended to be run against any putative actives to eliminate non-specific artifacts. Alternatively, one can use other AlphaScreen assays in PubChem to filter out promiscuous hits.
[1] Lee, J. et al. Distinct binding modes specify the recognition of methylated histone H3K4 and H4K20 by JMJD2A-tudor. Nat Struct Mol Biol. 15(1); 109-11. 2008. PMID: 18084306
[2] Yasgar, et al. Compound Management for Quantitative High-Throughput Screening. JALA. 2008 Apr;13(2):79-89. PMID: 18496600
[3] Inglese, et al. Quantitative high-throughput screening: a titration-based approach that efficiently identifies biological activities in large chemical libraries. Proc Natl Acad Sci. 1;103(31):11473-8. 2006. PMID: 16864780
[4] Quinn et al. A homogeneous method for investigation of methyl-dependent protein-protein interactions in epigenetics. Nucleic Acids Res., 38(2):e11. 2010. PMID: […]
[5] Baell,Holloway. New substructure filters for removal of pan assay interference compounds (PAINS) from screening libraries and for their exclusion in bioassays. J Med Chem. 53(7):2719-40. 2010. PMID: 20131845
NIH Molecular Libraries Probe Production Network [MLPCN]
NIH Chemical Genomics Center [NCGC]
Structural Genomics Consortium (SGC)
To each well of a 1,536w plate, 2ul of JMJD2A-Tudor (final 100nM) and 1ul biotinylated histone peptide methylated at Lys4 [b-H3(1-18)K4me3] (final 50nM) were added in 1x PBS buffer, pH 7.4, containing 0.01% Tween-20, using a nanoliter dispenser. Formation of a protein-peptide complex proceeded at room temperature for 30 min. A Kalypsys pin-tool transferred 23nl of library compound solution in DMSO to each well. Following a 30 min incubation of the protein-peptide complex with compounds at room temperature, a mixture of 40 µg/mL each streptavidin-coated donor and nickel chelate acceptor AlphaScreen beads (final 10 µg/mL) was added in a 1ul dispense for a final volume of 4ul, followed by a brief centrifugation (1000 rpm, 1 min). Plates were incubated protected from the light for 20 min at room temperature. Microplates were then read on an EnVision multilabel plate reader using the 1,536 plate HTS AlphaScreen aperture (excitation time 80 ms, measurement time 240 ms).
Consider `Oc1ccc(/C=N/N(Cc2ccccc2)c2ccccc2)cc1`, for which the Potency is 44.7 µM (active). As to `COc1ccc(-c2nnc(SCC(=O)Nc3ccc(C(C)C)cc3)nc2-c2ccc(OC)c(OC)c2)cc1OC`, the “activity change, negative = inhibition” value was -8%. Regarding `CCOc1ccc(NC(=O)C(=O)NCCc2csc3nc(-c4ccccc4F)nn23)cc1`, the “activity change, negative = inhibition” value was -16%.

Consider `CCN(CC)P(=O)(/C(Cl)=C\Nc1c(C)n(C)n(-c2ccccc2)c1=O)N(CC)CC`, for which the Potency is 15.8 µM (active).

Turning to `CC(=O)N1c2ccccc2N(Cc2ccc([N+](=O)[O-])cc2)C(=O)C1(C)C`, the “activity change, negative = inhibition” value is -30.2%. On the same count and under the same terms, then `Cc1ccccc1NC(=S)N(CCCN1CCOCC1)Cc1cccs1`, with -11.6%. For `CCc1n[nH]c(=S)n1/N=C/c1c[nH]c2ccc(Br)cc12`, the “activity change, negative = inhibition” value is -20%. Same read-out and setting: then `Cc1nn(-c2ccc(N3CCCCC3)nn2)c(C)c1CCC(=O)NCc1ccccc1F`, with -25%; and `COc1ccccc1Nc1ncnc2c1oc1ccccc12`, with 17.7%. Same read-out and setting: the same measure for `Fc1ccc(CSc2nc(NCc3ccccc3)c3ccccc3n2)cc1`: 23.7%; for `COc1ccc(OC)c(NC(=O)CSC2=Nc3ccccc3C3=NC(CC(=O)NCCc4ccccc4)C(=O)N23)c1` (stereo unspecified): -23.7%; for `CCOC(=O)Cn1c(=O)n(C2CCCCC2)c2nc(-c3cccc(OC)c3)nc(C(N)=O)c21`: 6.39%. For `CCOc1ccc(N(C)Cc2cc(=O)oc3ccc(OC)cc23)cc1`, the Potency is 14.1 µM (active). With `Cc1ccc(S(=O)(=O)n2nc(-c3ccc(Cl)cc3)nc2NCc2ccccc2)cc1`, the “activity change, negative = inhibition” value was 3.09%. Regarding `C[n+]1ccc(/C=C/c2c[nH]c3ccccc23)cc1`, the “activity change, negative = inhibition” value was -0.69%. With `COCCCNC(=O)C1CC(=O)N(CCc2ccccc2)C1` (stereo unspecified), the “activity change, negative = inhibition” value was -5.84%.

For `Cc1ccc(CNC(=O)c2cccnc2Cl)cc1`, the “activity change, negative = inhibition” value is -11.1%. On the same count and under the same terms, then `COC(=O)c1ccccc1NC(=O)Cn1c(=O)cc(C)c2c(C)nn(-c3cccc(Cl)c3C)c21`, with -9.33%. With `COc1cccc(-c2cc(C(=O)Nc3ccc(C)cc3)[nH]n2)c1`, the “activity change, negative = inhibition” value was -15.5%. For the compound `Cc1c(Cl)cccc1NC(=O)N1CCN(C(=O)c2nsc3ccccc23)CC1`, the “activity change, negative = inhibition” value was -0.649%.

With `S=c1[nH]nc(-c2ccco2)n1/N=C/c1ccccc1`, the Potency was 3.55 µM (active).

Consider `CC(C)(C)C(=O)OCc1nc(-c2ccc(O)c(O)c2)cs1`, for which the Potency was 3.55 µM (active). On the same count and under the same terms, the same measure for `S=c1[nH]nc(-c2cc(-c3ccsc3)n[nH]2)n1-c1ccccc1`: 44.7 µM (active). As for `COc1ccc(OC)c(Nc2nc3ccccc3n3cnnc23)c1`, the activity change, negative = inhibition was -5.88% [at 11.4 µM]. With `COc1ccc(OC)c(CNC(=O)Cn2nc(C)c3c(C)n(-c4ccc(C)cc4)nc3c2=O)c1`, the Potency is 35.5 µM (active). Consider `CC1(C)CC(=O)C=C(N2CCOCC2)C1`, for which the “activity change, negative = inhibition” value is 8.3%. The same measure, in the same setting: the same measure for `CCOC(=O)N1CCN(C(=O)C(=O)Nc2sc3c(c2C#N)CC(C)(C)OC3)CC1`: -9.02%; for `Cc1ccccc1CNC(=O)C(=O)NCC(c1cccs1)S(=O)(=O)c1cccs1` (stereo unspecified): -14.3%; for `CCC(C(=O)Nc1cccc(Cl)c1C)n1nc(-c2ccc(C)cc2)ccc1=O` (stereo unspecified): 1.57%.

As to `COc1ccc(C(=O)NC(C)CCc2ccccc2)c(OC)c1` (stereo unspecified), the “activity change, negative = inhibition” value was 7.51%. Take `O=C(c1ccco1)n1nc(-c2ccc(Cl)cc2)nc1NCc1ccccc1`: the “activity change, negative = inhibition” value is 3.78%. Still for that read-out and setting: then `O=C(Oc1ccc(-c2nc(-c3ccccn3)no2)cc1)c1ccccc1`, with -11%. Still for that read-out and setting: then `Cc1oc2ccc(O)c(CN3CCCCC3)c2c1C(=O)Nc1cccc(C(F)(F)F)c1`, with -33.7%. On to `COc1ccccc1OCCCCCCN1CCN(C)CC1`, for which the “activity change, negative = inhibition” value was -32.2%. In the case of `O=C1c2ccccc2-c2ncnc3c(N4CCOCC4)cc(N4CCOCC4)c1c23`, the Potency was 44.7 µM (active). As to `COc1ccc(N2CCN(Cc3ccc(Br)s3)CC2)cc1`, the Potency was 3.55 µM (active).

With `COc1cc(C)c(S(=O)(=O)N2CCOCC2)c(C)c1C`, the “activity change, negative = inhibition” value was 0%. The same measure, in the same setting: the same measure for `Cc1cccc(Cc2c(C)nc3nc(SCc4ccccc4Cl)nn3c2C)c1`: 13.3%; for `Cc1ccc(C)c(N2CCN(C(c3ccccc3)c3nnc(-c4ccccc4)o3)CC2)c1` (stereo unspecified): -24.7%. On to `COc1cc(OC)cc(-c2nc3nc(C)c(CCC(=O)Nc4ccc(C)cc4)c(C)n3n2)c1`, for which the “activity change, negative = inhibition” value was -21.2%. Still for that read-out and setting: then `COc1ccc2c(c1)c(=O)c(C(=O)c1ccccc1)cn2CC(=O)Nc1ccc2c(c1)OCCO2`, with -21.2%.

With `Cc1ccc(OCC(=O)Nc2ccc(OCc3cc(=O)n4c(C)csc4n3)cc2)cc1C`, the “activity change, negative = inhibition” value is -23.8%.

Regarding `Cc1ccc(-c2cnc(C3CC3)o2)cc1S(=O)(=O)Nc1cccc(C)c1C`, the “activity change, negative = inhibition” value was -26.8%.

On to `COc1ccc(-c2cn3c(n2)sc2cc(C(=O)Nc4ccc(F)cc4)ccc23)cc1`, for which the “activity change, negative = inhibition” value was -8.22%. Still for that read-out and setting: the same measure for `Cn1c(=O)c(=O)n(C)c2cc(NC(=O)c3ccccc3Br)ccc21`: -0.685%.

On to `O=C(Cn1cc(C(F)(F)F)ccc1=O)N/N=C/c1ccc(Cl)cc1Cl`, for which the “activity change, negative = inhibition” value is -21.3%.

Turning to `Cc1cc(C)cc(OCC(=O)Nc2nc(-c3ccc(F)cc3)ns2)c1`, the “activity change, negative = inhibition” value is -24.2%. `CCn1c(C(=O)Nc2cc(Cl)ccc2C)cc2sc(Cl)cc21`: the “activity change, negative = inhibition” value was 4.73%. With `Cc1ccccc1OCC(=O)N(Cc1cccc(F)c1)C1CCS(=O)(=O)C1` (stereo unspecified), the “activity change, negative = inhibition” value was -5.52%. Still for that read-out and setting: the same measure for `COc1cc(/C=N\NC(=O)C2C(=O)NCC2c2ccccc2)cc(OC)c1O` (stereo unspecified): -6.9%; for `CN(Cc1ccccc1)C(=O)c1cn(C)c2ccc(S(=O)(=O)N3CCCCC3)cc2c1=O`: -15%.

The record behind these values is PubChem BioAssay AID504339 (National Center for Advancing Translational Sciences (NCATS), 2011).
